Experimental data reported in the supplement of paper PMC4022240.
± gives the standard deviation.

B1: Unmod H3 variant A T K A A R K S A P S T G (peptide)
chain: ATKAARKSAPSTG
B2: Unmod H3 variant R K S A P A T G G V K K P (peptide)
chain: RKSAPATGGVKKP
B3: Unmod H3 variant R K S A P S T G G V K K P (peptide)
chain: RKSAPSTGGVKKP
B4: Unmod H3 variant A T G G V K K P H R Y R P (peptide)
chain: ATGGVKKPHRYRP
B5: Unmod H3 variant P F Q R L V R E I A Q D F (peptide)
chain: PFQRLVREIAQDF
B6: Unmod H3 variant V R E I A Q D F K T D L R (peptide)
chain: VREIAQDFKTDLR
B7: Unmod H3 variant Q D F K T D L R F Q S S A (peptide)
chain: QDFKTDLRFQSSA
B8: Unmod H3 variant A L Q E A C E A Y L V G L (peptide)
chain: ALQEACEAYLVGL
B9: Unmod H3 variant A L Q E A S E A Y L V G L (peptide)
chain: ALQEASEAYLVGL
B10: Unmod H3 variant V G L F E D T N L C A I H (peptide)
chain: VGLFEDTNLCAIH

Biological target: T1, HaloTag-ATRX ADD domain (163-292)
T1 chain: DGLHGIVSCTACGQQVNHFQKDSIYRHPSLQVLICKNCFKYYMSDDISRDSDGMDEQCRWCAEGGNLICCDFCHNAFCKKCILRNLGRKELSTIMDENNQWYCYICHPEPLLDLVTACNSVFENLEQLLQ
Test: peptide microarray binding signal (635 nm), min-max normalized on array (fraction of array maximum); higher = stronger binding
Settings: peptide region: Unmod H3 variant; binder concentration: 50 nM
Summary of the method: (§1)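 Arrays carried histone 13-mer peptide–cellulose conjugates printed in triplicate on nitrocellulose alongside a Cy3 tracer. After overnight blocking at 4°C, they were incubated for 1 h at 4°C with biotin-labelled HaloTag reader fusions (10 nM to 1 μM) plus streptavidin-Alexa Fluor 647, or with rabbit histone antibodies (1:10,000 to 1:2,000) plus anti-rabbit Alexa 647. Scanning on an Axon GenePix 4000B used 635 nm for signal and 532 nm for misprints. The binding signal reported is each triplicate's mean spot intensity after per-library min-max scaling.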

Going from B1 to B2, the “peptide microarray binding signal” value rises from 0.00285 ± 0.00016 to 0.00398 ± 4.1e-05.

Compared with B3, B4 is higher in “peptide microarray binding signal” value: 0.002821 ± 2.4e-05 for the first, 0.00552 ± 0.0011 for the second.

First: B5
Second: B6
The “peptide microarray binding signal” value of the first is higher: 0.0275 ± 0.0017 for the first, 0.00495 ± 9.5e-05 for the second.

Going from B7 to B8, the “peptide microarray binding signal” value falls from 0.00483 ± 6.5e-05 to 0.00166 ± 5.9e-05.

B9 and B10 are within error of each other in “peptide microarray binding signal” value: 0.001818 ± 8.5e-06 for the first, 0.00179 ± 3.6e-05 for the second.

Same assay, conditions: peptide region: Unmod H3 variant; binder concentration: 500 nM

First: B1
Second: B2
The “peptide microarray binding signal” value of the first is lower: 0.00757 ± 0.00026 for the first, 0.0111 ± 0.0002 for the second.

B3 and B4 are within error of each other in “peptide microarray binding signal” value: 0.0103 ± 0.00037 for the first, 0.00938 ± 0.0008 for the second.

Going from B5 to B6, the “peptide microarray binding signal” value falls from 0.0328 ± 0.0016 to 0.0115 ± 0.00061.

Compared with B7, B8 is lower in “peptide microarray binding signal” value: 0.011 ± 0.00018 for the first, 0.00148 ± 3.6e-05 for the second.

Going from B9 to B10, the “peptide microarray binding signal” value rises from 0.00233 ± 5.1e-05 to 0.0031 ± 4.8e-05.

Biological target: HaloTag-ING2 PHD (mouse Ing2 200-280)
Test: as above
Settings: peptide region: Unmod H3 variant; binder concentration: 10 nM
Summary of the method: as §1

B1 and B2 are within error of each other in “peptide microarray binding signal” value: 0.0164 ± 0.0095 for the first, 0.008 ± 0.00021 for the second.

First: B3
Second: B4
The “peptide microarray binding signal” value of the first is higher: 0.00674 ± 8.2e-05 for the first, 0.00537 ± 0.00055 for the second.

First: B5
Second: B6
The “peptide microarray binding signal” value of the first is higher: 0.01385 ± 8.4e-05 for the first, 0.00853 ± 0.00018 for the second.

First: B7
Second: B8
The “peptide microarray binding signal” value of the first is higher: 0.00973 ± 0.00021 for the first, 0.00179 ± 2.8e-05 for the second.

Compared with B9, B10 is lower in “peptide microarray binding signal” value: 0.00292 ± 5.6e-05 for the first, 0.002686 ± 1.5e-05 for the second.

Same assay, conditions: peptide region: Unmod H3 variant; binder concentration: 100 nM

First: B1
Second: B2
The “peptide microarray binding signal” value of the first is lower: 0.00943 ± 0.00062 for the first, 0.021 ± 0.00036 for the second.

B3 and B4 are within error of each other in “peptide microarray binding signal” value: 0.0212 ± 0.0031 for the first, 0.0186 ± 0.0068 for the second.

Going from B5 to B6, the “peptide microarray binding signal” value falls from 0.0259 ± 0.0054 to 0.0134 ± 0.00073.

First: B7
Second: B8
The “peptide microarray binding signal” value of the first is higher: 0.0168 ± 0.0012 for the first, 0.00163 ± 4.4e-05 for the second.

Going from B9 to B10, the “peptide microarray binding signal” value rises from 0.00206 ± 7.3e-05 to 0.00241 ± 4e-05.

Biological target: anti-H3K4me3 antibody ab8580
Test: as above
Settings: peptide region: Unmod H3 variant; binder concentration: 1:2,000 dilution
Summary of the method: as §1

Going from B1 to B2, the “peptide microarray binding signal” value falls from 0.00109 ± 3.3e-05 to 0.000831 ± 5.9e-05.

Going from B3 to B4, the “peptide microarray binding signal” value falls from 0.000963 ± 5e-05 to 0.000585 ± 3.7e-05.

Going from B5 to B6, the “peptide microarray binding signal” value falls from 0.00315 ± 0.00022 to 0.00247 ± 5.5e-05.

Going from B7 to B8, the “peptide microarray binding signal” value falls from 0.00276 ± 8.1e-05 to 0.0004342 ± 4.3e-06.

B9 and B10 are the same in “peptide microarray binding signal” value: 0.0004719 ± 4.7e-06 for the first, 0.000472 ± 9.3e-06 for the second.

Same assay, conditions: peptide region: Unmod H3 variant; binder concentration: 1:10,000 dilution

B1 and B2 are the same in “peptide microarray binding signal” value: 0.001312 ± 1.3e-05 for the first, 0.001312 ± 1.3e-05 for the second.

Compared with B3, B4 is lower in “peptide microarray binding signal” value: 0.000799 ± 8.3e-06 for the first, 0.000456 ± 1.3e-05 for the second.

Going from B5 to B6, the “peptide microarray binding signal” value falls from 0.00759 ± 0.00028 to 0.00474 ± 0.00018.

Going from B7 to B8, the “peptide microarray binding signal” value falls from 0.00542 ± 0.0011 to 0.000628 ± 6.7e-06.

First: B9
Second: B10
The “peptide microarray binding signal” value of the first is higher: 0.000799 ± 8.3e-06 for the first, 0.000628 ± 6.7e-06 for the second.

Biological target: anti-H3K9me3 antibody ab8898
Test: as above
Settings: peptide region: Unmod H3 variant; binder concentration: 1:2,000 dilution
Summary of the method: as §1

Compared with B1, B2 is lower in “peptide microarray binding signal” value: 0.000695 ± 2.7e-05 for the first, 0.000529 ± 1.3e-05 for the second.

Going from B3 to B4, the “peptide microarray binding signal” value falls from 0.000468 ± 9e-06 to 0.000227 ± 7.1e-06.

Compared with B5, B6 is lower in “peptide microarray binding signal” value: 0.00316 ± 0.00013 for the first, 0.00248 ± 0.00019 for the second.

Going from B7 to B8, the “peptide microarray binding signal” value falls from 0.00157 ± 6.5e-05 to 0.000393 ± 1.4e-05.

Compared with B9, B10 is lower in “peptide microarray binding signal” value: 0.000453 ± 1.5e-05 for the first, 0.000287 ± 7.8e-06 for the second.

Same assay, conditions: peptide region: Unmod H3 variant; binder concentration: 1:10,000 dilution

Compared with B1, B2 is lower in “peptide microarray binding signal” value: 0.000923 ± 9.6e-06 for the first, 0.000692 ± 7.3e-06 for the second.

First: B3
Second: B4
The “peptide microarray binding signal” value of the first is higher: 0.000634 for the first, 0.000461 ± 8.7e-06 for the second.

Compared with B5, B6 is lower in “peptide microarray binding signal” value: 0.00427 ± 5.7e-05 for the first, 0.00259 ± 9.2e-05 for the second.

First: B7
Second: B8
The “peptide microarray binding signal” value of the first is higher: 0.00202 ± 3.2e-05 for the first, 0.000519 ± 5.6e-06 for the second.

Going from B9 to B10, the “peptide microarray binding signal” value rises from 0.000634 to 0.000807.
